The values that follow come from PubChem BioAssay AID1508600 (Functional Genomics Laboratory (NCATS/FGL), 2020).

The whole screen tested about 53,000 sequences, of which about 3,700 (7%) were called active. Shown is part of a subset that was picked to be rich in actives. Unmarked numbers belong to inactive results.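 How the source made its calls: active means gene knockdowns whose robust z-score for IL-1 alpha signal is at least 2 or at most -2, so actives lie on both sides; inactive means the rest.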

This assay can be described thus: Components of the Cytosolic LPS Sensing Pathway: Gene Identification via Genome-wide siRNA Screen.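 Further: robust z of the log signal after scaling to non-targeting control siRNA wells of the plate.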 As to conditions: RAW264.7 macrophages, IL-1a HTRF, actives lie on both sides, screened at 100 nM (by protocol), cells primed 5 h with Pam3CSK4 first. The essentials:
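Read-out: IL-1a HTRF on supernatant, divided by plate negative-control median ×100, log-transformed and converted to robust z-score. Cells were RAW264.7 given 100 nM siRNA, Pam3CSK4-primed 5 hours, then LipidA-transfected 24 hour.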
For the sequence GGCGACAUGAAAGAAGGCATT against Klk6, the z-score was 2.61 (active).
GGGUAGAAUGUGUGUGUCUTT against Abhd15: the z-score was -2.52 (active).
Regarding CCAAGCAUUCGAGUAUGUUTT against Ctsj, the z-score was 1.07.
The figure for CCAGUCUUAUCUGUAGAAGTT against Obox1 is -1.69.
In the case of GGCUCAUCGAGAUUAACCCTT against Carns1, the z-score is 0.195.
CCAAGCCUUAAUAAGUCAATT against Ccp110: the z-score is -2.52 (active).
As for GGUUUUUGUUAAGGUCAAUTT against Abca16, the z-score was 0.209.
Regarding GGAUCAGCUGUUGCCAGAGTT against Zfp384, the z-score is 0.806.
The figure for GGAAAACAACGAAUUGCUCTT against Uri1 is 0.791; for GGAAAGCACCCAAGAAAUGTT against Gspt1 it is -0.915.
With GGAGAUUGGCUUCCAGAAATT against Slc38a7, the z-score is 0.494.
Regarding GCACCUCCACAAGAAUGAATT against Six2, the z-score is 0.466.
Consider GCCUGAGGAAUCGUGACAUTT against Olfr51, for which the z-score was -1.58.
As for GGGCUGACUUCCUAUGACCTT against Adra2c, the z-score was 2.14 (active).
With CCACAUGAGUGGACCUACGTT against Arid3c, the z-score was -1.33.
GGACCCAUGAGGUUAACUUTT against Tbc1d22a: the z-score is 0.922.
Regarding GCAGAUCAAUGGAUUCACCTT against Olfr57, the z-score was -1.51.
Regarding “GGCCCUGUUGCUAUGUGUUTT against Map1s”, the z-score was 2.06 (active).
For GGUGCUCAGCAUGUUUGCUTT against Avpr1b, the z-score was -1.06.
As to “GGAAACCAACUUCAGCCUGTT against Gfra1”, the z-score is -0.0125.
Take GGGCACAUACUCAGAUGAATT against Ngfr: the z-score was -0.62.
Regarding GCUUAAAAGUGAAGUCUUGTT against Tmem203, the z-score is -0.615.
The value for GGUUAACUCCUUUUCUAGATT against Ints13 was -0.52.
For the sequence GCCAUUGCUUUAUAAGGUUTT against Olfr901, the z-score is -1.24.
As to GCUACACCCUCUGUGAGUUTT against Csrnp2, the z-score was -2.07 (active).
The value for AUAAGAUGUUGCUCGGAACTT against Olfr1193 was 1.26; that for GGAUCCAACAAAUGUUAUUTT against Ccdc92 was 2.06 (active); that for GGAGUUGCCCUCAUCUUCATT against Casp6 was -1.59.
Consider GGAGAGUUACGACGUAUUCTT against Ckb, for which the z-score was 0.23.
GGGCAGAGUGAUGUUGUCATT against Gsdmd: the z-score was -3.34 (active).
In the case of GGAUAACCGCCAAUAAAAATT against Msantd3, the z-score is 0.255.
The value for GGAGUUUAAGAAGACGCACTT against Slc26a3 was 1.62; that for GGUCUUUGACAGAAUAAAATT against Yipf1 was 1.94.
As to CCGCGUCUGUAUUUGAUAUTT against Sccpdh, the z-score was 1.68.
Take GGAUUCAGAAGCAGCAACATT against Nr1h2: the z-score is -2.29 (active).
For GCAGGAGUAUUGCCAAGGATT against Csf1, the z-score is -0.404.
In the case of CGAUUUCCUUGGCACCAAUTT against Arhgap1, the z-score was -0.675.
Take GCCACUACUAAUAGCAUGUTT against 5330438I03Rik: the z-score is -1.68.
As to GGGCUGCUCACAAUUUAUATT against Tmem135, the z-score was 1.17.
For the sequence GGCUGCCUAACUGAUAACATT against Inpp4b, the z-score is 0.24.
The value for GGCAAGCUUCCAGAUCGAATT against Adam23 was 0.0113; that for “GGUGAAAGUACUGAGGAAGTT against Rlim” was 2.45 (active).
As to CCUGAAGAAAGAAUCCCUATT against Nobox, the z-score was 0.241.
GGAAAACACAGCUACGGAATT against Ak5: the z-score is 2.21 (active).
As to GGACUUUGUGAUCUUUCCATT against Pias2, the z-score is -0.57.
Regarding GGUUGUUUUGGAAUUGAUATT against Smu1, the z-score was -2.82 (active).
The value for CCUGAAUGGACAAACAGGATT against Gm6460 was -0.193.
Take GCAAAACUUGGAACGAUUUTT against Ddx1: the z-score was 0.153.
The value for “GCAUGUUUUGGUGUAUAGUTT against Arl4a” was -1.81; that for GGAAAGUGGACACCUUCCATT against Vezt was 1.2; that for GCCGUUCUGCUAUCACAACTT against Scrn2 was -0.531.
Regarding GGGUUUCUGACCCUUGGUUTT against Vmn1r220, the z-score is -1.42.
The value for GGAGAUUUCUGAAACUAGATT against Tiaf2 was -2.09 (active); that for GGUACAAUGAAAGUCUCACTT against Cnot6 was -0.0743.
On to GGGAUAUGUGACUAUGUUATT against Slc5a7, for which the z-score is -0.138.
Consider CCUAGAGCCGUGUGCAUACTT against Plp2, for which the z-score is 0.891.
On to GGGCUAUGCAGACCUGUACTT against Cyb561, for which the z-score was -2.45 (active).
On to GGCUCGACUUGGAGAAAAGTT against Atg13, for which the z-score was 0.0439.
The figure for GAAAAUGGUCACUACUGAGTT against S100a8 is -0.0863; for GGUUAUUGAUGUGACGAUGTT against Rem2 it is 1.36; for GCAAUAUGUGACAAACUUCTT against Ptpn22 it is 2.06 (active).
As to GGGUCUAUCAGCUACAUCATT against Acsl6, the z-score is -1.28.
The figure for CCUAUGUUUUAGCAAGCAGTT against Acyp2 is 0.758; for GGAAAAGUGGUGAACGACATT against Tm4sf4 it is 0.798.
GGGCUGUGAACACAAGUGUTT against Megf6: the z-score was 2.02 (active).
The value for GGAGAAAGGUGCUUCCGAUTT against Mrpl19 was 0.47.
Take GGACCUAAUCCAUAAGGUCTT against Pcyox1l: the z-score is -0.379.
With GGGACAGAAAGGAAAGACUTT against Ndufb4, the z-score was 0.0331.
